According to PubChem BioAssay AID492998 (Southern Research Specialized Biocontainment Screening …, 2010):
About 550 (24%) of roughly 2,300 compounds were called active. The rule behind the calls is not given here. The list is a sample of the results. Results with a measured potency or affinity are listed apart.

experiment: Vero E6 cell cytotoxicity, dose response, cytotoxicity control for non-replicating M. tuberculosis project, secondary assay (AID 492998); settings: series mostly up to 20 µM

Row | Compound | outcome
1 | O=C(c1ccco1)N1CCN(c2ccc(F)cc2)CC1 | inactive
2 | CCOC(=O)C(=O)Cc1nc2ccccc2s1 | inactive
3 | C=C1CCC[C@]2(C)C[C@H]3OC(=O)C(CNC(C)CCCC(C)C)[C@H]3CC12 (stereo not given in full) | inactive
4 | COc1ccc([C@@]2(O)c3c(ccc(CC=C(C)C)c3O)NC(=O)[C@@H]2OC)cc1 | inactive
5 | COc1ccccc1C(c1nnnn1Cc1ccccc1)N1CCC(C(N)=O)CC1 (stereo not given) | inactive
6 | Cc1ccc(-c2nnc(SCC#CCOC(=O)c3ccco3)o2)cc1 | inactive
7 | O=C(Cc1ccc(F)cc1)Nc1ccc(Cl)cn1 | inactive
8 | O=C1N(c2ccc3c(c2)OCCO3)C(c2ccccc2)C1(F)F (stereo not given) | inactive
9 | CCCCNC(=O)Cc1ccc(C)cc1 | inactive
10 | CC(C)(C)c1ccc2c(c1)OC(C(=O)N/N=C\c1ccccn1)CO2 (stereo not given) | inactive
11 | Cn1cccc1/C=N\NC(=O)C1COc2ccccc2O1 (stereo not given) | inactive
12 | O=C(Nc1cccc(Cl)c1)C1COc2ccccc2O1 (stereo not given) | inactive
13 | O=C(Nc1ccc([N+](=O)[O-])cc1)C1COc2ccccc2O1 (stereo not given) | inactive
14 | O=C(N/N=C\c1ccc([N+](=O)[O-])o1)C1COc2ccccc2O1 (stereo not given) | inactive
15 | CC(C)NC(=O)C1COc2ccccc2O1 (stereo not given) | inactive
16 | Clc1ccc(CN2C3=NCCCN3c3ccccc32)cc1 | inactive
17 | C#CCOc1coc(COC(=O)c2ccccc2)cc1=O | inactive
18 | Cc1ccc(C(C)NC(=O)c2cc3ccccc3oc2=O)cc1C (stereo not given) | inactive
19 | COC(=O)C1=C(C)N(Cc2ccccc2)C(=NCc2ccccc2)N[C@H]1c1cccc(F)c1 | inactive
20 | CC(OC(=O)c1ccc2c(=O)n3c(nc2c1)CCCCC3)C(=O)Nc1ccc(Cl)cn1 (stereo not given) | inactive
21 | CCOC(=O)Cn1cc(C#N)c2ccccc21 | inactive
22 | O=C(NCc1nnc(SC/C=C/c2ccccc2)o1)c1ccco1 | inactive

Row | Compound | outcome
23 | CCCC(C)C(=O)Nc1ccc(Cl)cn1 (stereo not given) | inactive
24 | CC(C)(C)OC(=O)NCCc1nnc(S(=O)(=O)Cc2ccc(Cl)cc2Cl)o1 | inactive
25 | Nc1nc2ccccc2n1CCOc1ccc(Br)cc1 | inactive
26 | O=C(Nc1ccc(-c2nc3ccccc3c(=O)o2)cc1)c1ccco1 | inactive
27 | Cn1c(CNc2ccccc2O)nc2ccccc21 | inactive
28 | Nc1nc2ccccc2n1CCOc1ccccc1Cl | inactive
29 | CCOC(=O)c1csc(COc2ccccc2Cl)n1 | inactive
30 | O=C(Nc1nc2ccccc2n1CCN1CCCC1)C1CCCCC1 | inactive
31 | O=C(COC(=O)c1cccs1)NCCC1=CCCCC1 | inactive
32 | O=C(OCC(=O)N1CCc2ccccc21)c1ccc([N+](=O)[O-])cc1 | inactive
33 | CN(C)CCN1C(=O)c2oc3ccccc3c(=O)c2C1c1cccc(Br)c1 (stereo not given) | inactive
34 | COC(=O)COc1cccc(NC(=O)COc2ccccc2)c1 | inactive
35 | COc1ccc(OC(=O)c2cc3ccccc3o2)cc1 | inactive
36 | CC(=O)c1ccc(OCC(=O)Nc2ccc3c(c2)CCC3)cc1 | inactive
37 | CC(=O)c1ccc(NC(=O)CCc2ccc(C)o2)cc1 | inactive
38 | CC1=NN(C(=O)c2ccccc2F)C(O)(c2ccc(Cl)cc2)C1 (stereo not given) | inactive
39 | Clc1cccc(/C=N\Nc2nccs2)c1 | inactive
40 | Cc1ccc(OCC(=O)OCc2c(C)noc2C)cc1C | inactive
41 | CCOC(=O)CN1NC2(CCCC(C)C2)NC1=S (stereo not given) | inactive
42 | Clc1c(OCCCn2ccnc2)ccc2ccccc12 | inactive
43 | C=CCn1c(=O)c(C(=O)Nc2cccnc2)c(O)c2ccccc21 | inactive
44 | CCn1c(=O)c(C(=O)Nc2ncccc2C)c(O)c2ccccc21 | inactive

Row | Compound | outcome
45 | Cc1cccnc1NC(=O)c1c(O)c2ccccc2n(C)c1=O | inactive
46 | Cn1c(=O)c(Oc2ccc(Cl)cc2)c(O)c2ccccc21 | inactive
47 | COc1ccc(C(O)CNc2ccc(C)cc2)cc1 (stereo not given) | inactive
48 | COc1ccc(NC(=O)c2nc3ccccc3s2)cc1 | inactive
49 | CC(C)c1cc(C(=O)N/N=C/C=C/c2ccccc2)n[nH]1 | inactive
50 | O=C(COc1ccccc1)Nc1ccc(Cl)cn1 | inactive
51 | O=C(NCc1ccccc1CN1CCCC1)c1cc2ccccc2o1 | inactive
52 | O=Cc1ccnc(-c2ccc(OC(=O)c3ccco3)cc2)n1 | inactive
53 | CCC1CCc2sc(C(=O)NCC3CCCO3)cc2C1 (stereo not given) | inactive
54 | CCOc1cc(C=O)cc(N=Nc2cccc([N+](=O)[O-])c2)c1O | inactive
55 | O=C(COc1ccc2ccccc2c1Br)N1CCCC1 | inactive
56 | CCCn1c(=O)c(C(=O)N/N=C/c2ccccc2F)c(O)c2ccccc21 | inactive
57 | Nc1nonc1C(=O)N/N=C/c1ccc([N+](=O)[O-])o1 | inactive
58 | CC1=NN(C(=O)c2ccoc2C)C(O)(C(F)(F)F)C1 (stereo not given) | inactive
59 | COC(=O)C(O)(c1ccc(NC(=S)NC(=O)c2ccccc2)cc1)C(F)(F)F (stereo not given) | inactive
60 | CCOC(=O)Nc1ccc2c(c1)N(C(=O)CCCl)c1ccccc1[S@]2=O | inactive
61 | C=CCn1c(O)c(C(C)=Nc2ccc(C(=O)OCC)cc2)c(=O)[nH]c1=O | inactive
62 | CCCCNC(=O)Nc1nnc(-c2ccc(Cl)cc2)o1 | inactive
63 | CCOC(=O)c1ccc(NC2OC(=O)c3ccccc32)cc1 (stereo not given) | inactive
64 | C=CCN=C1SC(CC)C(=O)N1S(=O)(=O)c1ccc(C)cc1 (stereo not given) | inactive
65 | Cc1ccc(C(=O)CCC2CCCC2=O)cc1 (stereo not given) | inactive
